The full list was thinned out, with hits kept by preference.
Methyltransferases: Primary Screen for Target Class Profiling of Small Molecule Inhibitors of Methyltransferases; purified enzyme, MTase-Glo SAH luminescence; active compounds read low; calls only at 40 µM; 25,000 compounds, 3.9% hits; AID 1745853, 2022; call rule not given here
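Each enzyme was reacted with SAM and its substrate, with compounds tested once at 40 uM; SAH formed was read by MTase-Glo luminescence.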
MTase-Glo ctr: counter-screen for methyltransferase inhibitors: coupling enzymes without methyltransferase; shares compounds with Methyltransferases; MTase-Glo coupled enzymes, SAH conversion luminescence, no MTase; Potency, µM (top dose mostly 57.3 µM), without a hit: at the top dose activity change, negative = inhibition, usual class: inhibitors; 180 compounds, 6% hits; active means well fitted inhibition curve with a large enough effect; inconclusive means small, poorly fitted or top-dose-only effect; further: potency means the concentration at half of the fitted maximal effect
Numbers without * were called inactive; i = inactive; ? = inconclusive; + = active, no number; [ ] = dose if it differs, or a comment. On the % scale 0 is the no-effect control and ±100 the full control effect.

SMILES	Methyltransferases	others
C[S+](=O)([O-])N1CCC(Cn2ccc3c(N4CCOCC4)nc(-c4cccc5[nH]ncc45)cc32)CC1	+	MTase-Glo ctr=4%
Cc1nc2cccnc2n1CC1CCCN(S(=O)(=O)c2ccc3c(c2)OCCO3)C1 (configuration not stated)	+	MTase-Glo ctr=-3%
CCC(C)NC(=O)c1ccc2c(=O)n(C)c3nnc(SCC(=O)c4ccc(F)cc4)n3c2c1 (configuration not stated)	i
C=C1CC[C@@H]2[C@](C)(CO)[C@H](O[C@@H]3O[C@H](CO)[C@@H](O)[C@H](O)[C@H]3O)CC[C@@]2(C)[C@@H]1C/C=C1/C(=O)OC[C@H]1O	i
CC1(C(=O)NC2CCCCCCC2)Cn2c(cc3sccc32)C(=O)N1c1ccc(Cl)cc1 (configuration not stated)	i
CCc1cccc(NS(=O)(=O)c2cc3c(cc2Cl)n(C)c(=O)n3C)c1	i
C=C(C(=O)O)C1CC(OC(=O)CC(C)CC)C2(C)CCCC(=C)C2C1 (configuration not stated)	i
CC(C)c1cc2n(n1)CC(C)(C(=O)NC1CCCCCC1)N(Cc1cccc(Cl)c1)C2=O (configuration not stated)	i
CC1(C(=O)NC2CCCC2)Cn2c(ccc2-c2ccccc2)C(=O)N1CCCc1ccccc1 (configuration not stated)	i
CC(C)CCn1c(=O)c2ccc(C(=O)NC3CCCC3)cc2n2c(=O)n(CC(=O)Nc3ccccc3)nc12	i
CC1CCCCC1NC(=O)C1(C)Cn2c(ccc2-c2ccco2)C(=O)N1CCCc1ccccc1 (configuration not stated)	i
Cc1ccc(CNC(=O)c2cc3n(n2)CC(C)(C(=O)NCc2ccccc2)N(C)C3=O)cc1 (configuration not stated)	i
CCCC1c2cccn2CCN1C(=O)Nc1ccccc1CC (configuration not stated)	i
CN1CCC2(C1)CN(Cc1ccccc1)c1ccc(C(=O)N3CCOCC3)cc12 (configuration not stated)	i
O=S(=O)(NCCc1ccc(Cl)cc1)c1ccc2[nH]c3c(c2c1)CCCC3	i
CCCn1c(=O)c2ccc(C(=O)NCC(C)C)cc2n2c(=O)n(CC(=O)Nc3ccccc3C)nc12	i
CC1CCCN1C(=O)c1cc(-c2ccc(C(F)(F)F)cc2)nc2c1cnn2C (configuration not stated)	i
CC1CN(c2cc3c(cc2F)c(=O)c(C(=O)O)cn3-c2ccc(F)cc2F)CCN1 (configuration not stated)	i
CCN(CC)c1cc(CCC(=O)N2CCN(c3cccc(OC)c3)CC2)ccn1	+	MTase-Glo ctr=-3%
COC(=O)c1cc2n(n1)CC(C)(C(=O)NC1CCCCCC1)N(c1ccc(Cl)cc1C)C2=O (configuration not stated)	i
O=C(NCCCc1ccccc1)C1CCC(CNS(=O)(=O)c2cccc3nsnc23)CC1 (configuration not stated)	i
CC(C)CCn1c(=O)c2ccccc2n2c(SCC(=O)Nc3cc(F)ccc3F)nnc12	i
COc1ccc2cc3n(c2c1)CC(C)(C(=O)NC1CCCCC1)N(Cc1ccccc1)C3=O (configuration not stated)	i
COc1ccc(CNC(=O)c2ccc3nnc(C4CCOCC4)n3c2)cc1	i
COCCCNC(=O)C1(C)Cn2nc(-c3ccccc3)cc2C(=O)N1c1ccc(C(C)C)cc1 (configuration not stated)	i
SMILES	Methyltransferases	others
COc1cc(C(=O)NC(=S)Nc2cccc(NC(=O)c3ccccc3)c2)cc(OC)c1OC	i
c1ccc(CO[C@H]2COCCN(c3nc4ccccc4o3)C2)cc1	+	MTase-Glo ctr=-4%[85.7 µM]
COc1cccc(CN2CCCC3(CCN(c4cc(C)nc(N)n4)C3)C2)c1OC (configuration not stated)	+	MTase-Glo ctr=-1%
CN1C(=O)c2cc(C(=O)NCCN3CCOCC3)nn2CC1(C)C(=O)NCc1ccccc1 (configuration not stated)	i
CC(=O)Nc1cccc(-c2cc3c(cn2)CN(Cc2ccccc2)CCN3)c1	+	MTase-Glo ctr=-2%[85.7 µM]
CCOc1ccccc1C(=O)N1CCC(c2n[nH]c(=O)n2Cc2ccc(OC)cc2)CC1	i
CN1CCCC2(C1)CN(C)c1ccc(C(=O)NCC3CCCCC3)cc12 (configuration not stated)	+	MTase-Glo ctr=-1%[85.7 µM]
O=C(NCc1ccc(F)cc1)c1ccc2c(=O)nc3c(-c4cccc(F)c4)n[nH]n3c2c1	i
O=C(Cc1c[nH]c2ccccc12)NCCc1c[nH]c2ccc(Cl)cc12	i
CC(C)NCC(O)c1ccc(O)c(O)c1 (configuration not stated)	i
Cc1cccc(-c2[nH]c(CNc3ccccc3F)nc2-c2ccc3ncnn3c2)n1	i
COc1ncccc1-c1nccn2c(C3CN(Cc4ccccc4O)C3)ncc12	+	MTase-Glo ctr=2%[85.7 µM]
COc1ccc(-c2cc3n(n2)CC(C)(C(=O)NC2CCCCC2)N(CC2CCCO2)C3=O)cc1 (configuration not stated)	i
CC1(C(=O)NC2CCCC2)Cn2c(cc3ccccc32)C(=O)N1C1CCCCCC1 (configuration not stated)	i
CC1(C(=O)NC2CCCCCC2)Cn2c(cc3occc32)C(=O)N1Cc1ccc(Cl)cc1 (configuration not stated)	i

Source: PubChem BioAssay (National Center for Advancing Translational Sciences (NCATS))
